In the supplement of paper PMC8728848:
This is one part of a sample in which the strongest signals are shown more often than they occur.

Columns and labels:
Test in all cases: glycan array binding signal (z-score within array); higher = stronger binding
Settings in all cases: glycan notation: IUPAC condensed, linker removed
[1] = test system: Gal(b1-4)GlcNAc(b1-3)Gal(b1-4)GlcNAc(b1-3)Gal(b1-4)GlcNAc
Method in brief: (§1)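 Glycan array data were curated from 3228 arrays in the Consortium for Functional Glycomics database and kept only where the protein sequence was available. Glycan names were converted to IUPAC-condensed notation, and columns mapping to the same glycan were averaged. The binding signal is a within-array Z-score, averaged across arrays of the same protein sequence at different concentrations or buffers and across linkers. Negative Z-scores can be read as non-binding.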

[2] = test system: Gal(b1-4)GlcNAc(b1-3)Gal(b1-4)[Fuc(a1-3)GlcNAc(b1-6)]Gal(b1-4)Glc
Method in brief: as §1

[3] = test system: Gal(b1-4)GlcNAc(b1-3)Gal(b1-4)GlcNAc(b1-3)Gal(b1-4)GlcNAc(b1-3)Gal(b1-4)GlcNAc(b1-3)Gal(b1-4)GlcNAc(b1-2)Man(a1-3)[Gal(b1-4)GlcNAc(b1-3)Gal(b1-4)GlcNAc(b1-3)Gal(b1-4)GlcNAc(b1-3)Gal(b1-4)GlcNAc(b1-3)Gal(b1-4)GlcNAc(b1-2)Man(a1-6)]Man(b1-4)GlcNAc(b1-4)[Fuc(a1-6)]GlcNAc
Method in brief: as §1

[4] = test system: Gal(b1-4)GlcNAc(b1-3)Gal(b1-4)GlcNAc(b1-3)GalNAc
Method in brief: as §1

[5] = test system: Gal(b1-4)GlcNAc(b1-6)[Gal(b1-3)]GalNAc
Method in brief: as §1

[6] = test system: Gal(b1-4)GlcNAc(b1-3)Gal(b1-4)[Fuc(a1-3)]GlcNAc(b1-3)Gal(b1-4)[Fuc(a1-3)]GlcNAc
Method in brief: as §1

[7] = test system: Gal(b1-4)GlcNAc(b1-3)GalNAc
Method in brief: as §1

[8] = test system: Gal(b1-4)GlcNAc(b1-3)[Fuc(a1-3)GlcNAc(b1-6)]Gal(b1-4)Glc
Method in brief: as §1

[9] = test system: Gal(b1-4)GlcNAc(b1-3)Gal(b1-4)GlcNAc(b1-3)Gal(b1-4)GlcNAc(b1-3)Gal(b1-4)GlcNAc(b1-3)Gal(b1-4)GlcNAc(b1-3)Gal(b1-4)GlcNAc(b1-2)Man(a1-3)[Gal(b1-4)GlcNAc(b1-3)Gal(b1-4)GlcNAc(b1-3)Gal(b1-4)GlcNAc(b1-3)Gal(b1-4)GlcNAc(b1-3)Gal(b1-4)GlcNAc(b1-3)Gal(b1-4)GlcNAc(b1-2)Man(a1-6)]Man(b1-4)GlcNAc(b1-4)GlcNAc
Method in brief: as §1

[10] = test system: Gal(b1-4)GlcNAc(b1-3)Gal(b1-4)GlcNAc
Method in brief: as §1

## SiiE (Salmonella typhimurium), A0A0H3NVH0
[1]
  glycan array binding signal (z-score): 0.446
[2]
  glycan array binding signal (z-score): -0.187

## AgI/II Vhelical-GFP (Streptococcus mutans)
[3]
  glycan array binding signal (z-score): -0.113
[4]
  glycan array binding signal (z-score): 6.41

## Wza (Escherichia coli), P0A930
[1]
  glycan array binding signal (z-score): 2.94

## GspB (Streptococcus gordonii), Q939N5
[1]
  glycan array binding signal (z-score): -0.783
[5]
  glycan array binding signal (z-score): -0.739

## Epa22
[6]
  glycan array binding signal (z-score): -0.575
[7]
  glycan array binding signal (z-score): -0.621
[8]
  glycan array binding signal (z-score): -0.173

## AgI/IIC123-GFP (Streptococcus mutans)
[3]
  glycan array binding signal (z-score): 5
[9]
  glycan array binding signal (z-score): 1.82
[8]
  glycan array binding signal (z-score): 0.19

## BambL (Burhholderia ambifaria), Q0B4G1
[10]
  glycan array binding signal (z-score): -0.314
